Compounds without any hit were thinned out: in the full panel of roughly 83,000, 20% have a hit.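 Values shown are percent growth following 48 h exposure of cells in 96-well plates to a single concentration of compound; below 10 was considered active.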 Activity calls are given as the source filed them.
These compounds were tested on MDA-MB-468 breast (assay: NCI-60 one-dose screen, 48 h (100 = growth as untreated, 0 = no growth, -100 = all killed)). Conditions: 10 µM unless noted.
`CNC(=O)c1cc(Oc2ccc3nc(NC(=O)c4cccc(OC(F)(F)F)c4)sc3c2)ccn1` was tested, and the growth was 46% (inactive).
With `COc1ccc(/C=C(\C#N)n2nnc3ccc(Cl)cc32)cc1` the growth was 28.9% (inactive).
For `O=C1C=CC[C@H](/C=C/c2ccccc2)O1`, the growth was 10.2% (inactive).
In the case of `Nc1c(C(=O)C[C@@H](N)CO)ccc2c1C(=O)CCO2`, the growth is reported as -14.1% (active).
In the case of `CNC(=O)OC1C(O[C@H]2C[C@H]3[C@@H]4CC=C5C[C@@H](O)CC[C@]5(C)[C@H]4CC[C@]3(C)[C@H]2[C@H](C)C(=O)CCC(C)C)OCC(O)C1OC1OCC(O)C(O)C1OC(=O)c1ccc(OC)cc1` (stereo not given in full), the growth is reported as -0.149% (active).
For `COc1cc2nc(Nc3cccc(C(=O)O)c3)nc(N)c2cc1OC`, the growth was 108% (inactive).
With `CS(=O)(=O)c1ccc(/C(=N/N=C(N)N)c2ccc(Cl)cc2)cc1` the growth was 68.5% (inactive).
For `FC(F)(F)c1cc(NC2=NCCN=C(Nc3cc(C(F)(F)F)cc(C(F)(F)F)c3)SS2)cc(C(F)(F)F)c1`, the growth was 23.6% (inactive).
With `COc1cc2oc(-c3cccc(NC(=O)c4cccc(Br)c4)c3)cc(=O)c2c(OC)c1OC` the growth was 66.8% (inactive).
In the case of `COc1ccc2nc(SCC(=O)Nc3ccccc3C)[nH]c2c1`, the growth is reported as 98% (inactive).
`Nc1nc(SCC#CCCl)c2[nH]cnc2n1` was tested, and the growth was -6.97% (active).
With `CC(O)c1cc2ccccc2c(=O)o1` (stereo not given) the growth was 98.7% (inactive).
`Cn1c(=O)c2c(ncn2CCC(=O)Nc2ccc(F)cc2)n(C)c1=O` was tested, and the growth was 106% (inactive).
In the case of `CCNc1cc2c(cc1Br)-c1ccccc1C2=O`, the growth is reported as 50.2% (inactive).
`CCn1cc(C(=O)N/N=C/c2ccc(Br)cc2)c(=O)c2cc(F)c(N3CCNC(C)C3)c(F)c21` (stereo not given) was tested, and the growth was 82.5% (inactive).
